This passage reports percent growth results from the supplement of paper PMC5940239.

Unmarked numbers belong to inactive results.

The test system of this assay is Madurella mycetomatis MM55. Nature of the assay: percent growth relative to solvent control; higher = less inhibition, active = 20 or less. As to conditions: 100 µM; 7 days.

For the compound `COc1cccc2c(C)nc(N=C(N)N)nc12`, the percent growth was 96.9%.

For `CNC(=O)c1cc(S(=O)(=O)N2CCN(c3ccccn3)CC2)cs1`, the percent growth is 143%.

Consider `CNC1C(OC2C(OC3C(O)C(O)C(NC(=N)N)C(O)C3NC(=N)N)OC(C)C2(O)C=O)OC(CO)C(O)C1O` (stereo not drawn), for which the percent growth is 119%.

With `CO[C@H]1/C=C/O[C@@]2(C)Oc3c(C)c(O)c4c(O)c(/c(=C/NN5CCN(C)CC5)c(O)c4c3C2=O)=N\C(=O)/C(C)=C\C=C/[C@H](C)[C@H](O)[C@@H](C)[C@@H](O)[C@@H](C)[C@H](OC(C)=O)[C@@H]1C`, the percent growth was 92.6%.

With `CC[C@H](CO)NCCN[C@H](CC)CO`, the percent growth was 139%.

On to `Clc1cccc(C(c2ccc(CN3CCNCC3)cc2)n2ccnc2)c1` (stereo not drawn), for which the percent growth was 115%.

Take `N#Cc1nc(-c2ccccc2F)oc1NCCc1ccccc1`: the percent growth is 56.7%.

As to `CCN(CC)S(=O)(=O)c1ccc(C(=O)Nc2cc(C)nn2-c2nc(C)c(C)c(=O)[nH]2)cc1`, the percent growth is 63%.

`COc1ccc2nc(C)cc(OCC(=O)NCc3ccccc3)c2c1`: the percent growth is 83.4%.

`CCc1nc2ccc(Cl)cn2c1C(=O)NCc1ccc(N2CCC(c3ccc(OC(F)(F)F)cc3)CC2)cc1`: the percent growth is 126%.

For the compound `CCC(NC(=O)c1ccccc1NC(=O)c1ccc(C)cc1)C(=O)OC` (stereo not drawn), the percent growth was 98.3%.

Take `Cc1cc(C(=O)Nc2ccc(-c3ccccc3)cc2)no1`: the percent growth was 199%.

Consider `Cc1nc(-c2ccccn2)nc(NCCc2ccc(S(C)(=O)=O)cc2)c1Cl`, for which the percent growth was 118%.
